# Compound activity: PubChem, National Center for Advancing Translational Sciences (NCATS)
# Luciferase inh: blocks purified firefly luciferase enzyme activity; P08659; purified P. pyralis luciferase, luminescence, biochemical; Potency, µM (series often up to 115 µM), most hits filed as inhibitors; actives 2.5% (n = 76,000); note: nearly all actives have a fitted effect of over 65% in size
#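 Luminescence read by CCD imager after adding enzyme (10nM final) to wells holding compound, titrated in qHTS. Substrates 10uM each D-luciferin and ATP; buffer 50mM Tris acetate pH 7.5, 10mM Mg acetate, Tween-20, BSA.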
# hNpr1 antagonist: human Npr1 receptor antagonism; P16066; HEK293 hNpr1 GloSensor cGMP, ANP-stimulated luminescence; Potency, µM (series often up to 46.3 µM), for inactives: at the top dose activity change, negative = inhibition, usual class: inhibitors; actives 1.6% (n = 76,000); AID 1347048; calls by dose curve; note: nearly all actives have a fitted effect of over 60% in size
# Target sequence (P16066 whole entry, looked up): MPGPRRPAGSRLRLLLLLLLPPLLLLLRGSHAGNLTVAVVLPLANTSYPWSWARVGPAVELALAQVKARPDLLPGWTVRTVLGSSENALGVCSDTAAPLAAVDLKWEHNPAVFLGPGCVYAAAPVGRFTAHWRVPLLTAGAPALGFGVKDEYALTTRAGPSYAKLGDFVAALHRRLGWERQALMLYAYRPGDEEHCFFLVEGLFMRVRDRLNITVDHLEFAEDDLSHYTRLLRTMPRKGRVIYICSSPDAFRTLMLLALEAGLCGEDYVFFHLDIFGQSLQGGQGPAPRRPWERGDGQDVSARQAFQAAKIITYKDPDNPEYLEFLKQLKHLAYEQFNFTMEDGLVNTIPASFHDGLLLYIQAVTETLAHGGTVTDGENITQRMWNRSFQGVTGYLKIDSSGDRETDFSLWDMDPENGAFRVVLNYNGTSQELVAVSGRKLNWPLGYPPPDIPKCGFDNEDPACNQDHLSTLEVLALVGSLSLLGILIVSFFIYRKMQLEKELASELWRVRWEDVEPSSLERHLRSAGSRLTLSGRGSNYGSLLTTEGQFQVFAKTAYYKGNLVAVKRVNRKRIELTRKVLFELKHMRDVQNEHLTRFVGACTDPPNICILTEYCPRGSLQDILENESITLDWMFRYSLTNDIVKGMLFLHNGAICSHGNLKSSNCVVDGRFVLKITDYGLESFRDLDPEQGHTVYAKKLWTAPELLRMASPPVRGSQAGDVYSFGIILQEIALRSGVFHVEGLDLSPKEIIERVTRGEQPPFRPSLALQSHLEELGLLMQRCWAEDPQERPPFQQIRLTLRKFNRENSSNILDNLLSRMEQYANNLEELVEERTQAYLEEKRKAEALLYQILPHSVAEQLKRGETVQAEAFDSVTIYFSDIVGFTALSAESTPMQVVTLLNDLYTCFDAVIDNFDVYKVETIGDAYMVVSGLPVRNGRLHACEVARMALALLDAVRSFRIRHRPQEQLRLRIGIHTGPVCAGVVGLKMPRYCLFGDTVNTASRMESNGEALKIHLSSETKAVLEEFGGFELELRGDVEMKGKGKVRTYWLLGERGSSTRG
#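 HEK293 cells stably expressing human Npr1 and cGMP GloSensor pGS-40F, loaded 2 h with 2% GloSensor reagent, given compound 30 min at room temperature. Luminescence read before and 20 min after 0.1 nM hNppA.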
# HEK293 tox: kills HEK 293 cells; HEK 293 viability, ATP luminescence (CellTiter-Glo), 48-72 h; Potency, µM (top dose mostly 115 µM), for inactives: top-dose activity change, negative = cytotoxicity, most hits filed as inhibitors; actives 6.6% (n = 94,000); AID 1345083; note: nearly all actives have a fitted effect of over 60% in size
#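 CellTiter-Glo luminescence (cellular ATP) was read after 48 or 72 hr of compound exposure at 37 degree Celsius. Cells were HEK 293 plated at 250 cells/well.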
# NIH3T3 tox: kills NIH 3T3 cells; AID 1345082; Potency, µM (titrated, usually from 96.7 µM), for the others: top-dose activity change, negative = cytotoxicity, most hits filed as inhibitors; NIH 3T3 viability, CellTiter-Glo ATP luminescence, 48-72 h; actives 4.3% (n = 94,000); note: nearly all actives have a fitted effect of over 55% in size
#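 Mouse fibroblast NIH 3T3 cells, 400 per well, received compound via pintool and were incubated for 48 or 72 hr prior to CellTiter-Glo ATP luminescence measurement.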
# * marks the source's active call; other numbers are inactive results; i = inactive; ? = inconclusive; nt = no result given; ! = not confirmed by another sample; [ ] = dose if it differs, or a comment. Sampled rows, rich in hits. Any-hit rate of the full collection: about 11%. Unless noted, calls come from the whole dose curve; as a rule, active = well fitted curve in the direction sought with a large enough effect; inconclusive = small, poorly fitted or top-dose-only effect, or another doubt; inactive = no such curve, though single readings can be large; an effect the other way counts as inactive or inconclusive. % is set by controls: 0 for no effect and ±100 for the full control effect; potency is the fitted concentration of half-maximal effect.
SMILES,Luciferase inh,hNpr1 antagonist,HEK293 tox,NIH3T3 tox
COc1ccc(-c2cc(-c3cccc(O)c3)cn3cncc23)cc1,i,-21%[70.6 µM],?,?
COc1ccc(NC2=N[C@H]3[C@@H](O)[C@H](O)C[C@H](C(=O)NCc4ccccc4OC)[C@H]3S2)cc1,i,0%,i,0%
CC(=O)NC1(C)CN(Cc2ccc(-c3cccc(C(F)(F)F)c3)s2)C1,13µM*,?,63µM*,45µM*
COc1ccc(CN2CC(CNc3ccccc3)C3(C2)CN(c2ccccc2)C3)cc1O (centres undefined),i,-8%[70.6 µM],40µM*,28µM*
Cn1ncc2c(C(=O)NC3CC3)cc(-c3cccnc3)nc21,nt,nt,63µM*!,40µM*!
CCN1c2cc(C(=O)NCc3ccccc3OC)ccc2C(=O)N2CCCCC21 (centres undefined),i,-2%,?,-25%
O=C(NC1CCN(c2cc(-c3ccc(F)cc3)[nH]n2)C1)c1cccc(OC(F)(F)F)c1 (centres undefined),i,-12%,40µM*,?
O=C1NCCCCCCN(C(=O)C2CCC2)[C@H]2C[C@H](c3nc(-c4cccnc4)no3)C[C@@H]12,i,7%,1%,-24%
CC1=C[C@@H](CN2CCN(c3ccc(F)cc3)CC2)[C@H](C(C)C)C[C@H]1Cc1nnc(-c2cncn2C)o1,i,-2%,22µM*,?
CCOc1cccc2c1OC[C@@H]1CN(CCOC)C(=O)CCN(C(=O)c3cccc(OC)c3)[C@H]21,nt,nt,?,-29%
CN(Cc1cccc(OC(F)(F)F)c1)Cc1cccc(C(F)(F)F)c1,nt,nt,i,-3%
O=C(NC1CCCC1)c1cc(-c2cccc(C(F)(F)F)c2)c2nncn2n1,nt,nt,1%,-17%
COc1ccc(C(=O)N2CCOCC3(CN(Cc4cc(C)cc(F)c4)C3)C2)cc1OC,i,-4%[70.6 µM],8.9µM*,?
O=C(c1ccc(F)cc1)N1CCC(C(=O)N2CCC(N3Cc4ccccc4C3=O)CC2)CC1,nt,nt,-15%,?
COc1cccc(Nc2ncc3c(n2)C(C)(C(=O)NCCCn2ccnc2)CC3)c1 (centres undefined),i,1%[70.6 µM],?,25µM*
COc1cc(-c2nc(-c3c(C)noc3C)cc3c2cc(C)n3CCN(C)C)ccn1,i,3%[70.6 µM],71µM*,?
Fc1ccc(-c2ccc3ncc(Nc4cc(F)cc(N5CCOCC5)c4)n3n2)cc1,?,?,63µM*,?
CCOc1ccc(-c2cc3c(=O)n(CCNC(=O)Cc4cccs4)ccn3n2)cc1,?,-3%,?,-20%
CCOc1ccc(CN2CCc3nn(C)c(=O)n3CC2)cc1OC,i,1%,-3%,-19%
COc1ccccc1-c1ccc(CN2CCCCC2C(=O)NCc2ccccc2)cc1 (centres undefined),nt,nt,32µM*,?
COc1cc(OC)cc(C(=O)N2CCC(c3n[nH]c(=O)n3-c3ccc(C)cc3)CC2)c1,i,13%,2%,25µM*
O=C(c1ccccc1)N1CCN(C(=O)c2nc3cccnc3n(Cc3ccccc3)c2=O)CC1,nt,nt,0%,-18%
CCc1ccc(N2CC(c3noc(-c4sccc4C)n3)CC2=O)cc1 (centres undefined),i,0%,79µM*,?
Cc1cc2cc(-c3c(C)noc3C)nc(-c3cccc([S+](C)(=O)[O-])c3)c2o1,i,-21%[70.6 µM],?,11µM*
CN(C)C(=O)c1nc2sccn2c1-c1ccc(F)cc1,nt,nt,-14%,-16%
SMILES,Luciferase inh,hNpr1 antagonist,HEK293 tox,NIH3T3 tox
CN1CCN(Cc2nc(C3(O)CCN(C(=O)Cc4ccccc4)CC3)cs2)CC1,i,-1%[70.6 µM],-4%[172 µM],-14%[174 µM]
OCC1(Cc2ccc(F)cc2)CCCN(c2nc3ccccc3s2)C1 (centres undefined),i,?,40µM*,?
C[S+](=O)([O-])c1ccc(-c2nnc3ccc(C(=O)NCCc4ccccc4F)cn23)cc1,nt,nt,-23%,?
CC(=O)N1CCCN(C(=O)CC(c2cccc(O)c2)c2cccc(Cl)c2)CC1 (centres undefined),i,0%,-1%,-2%
Cc1nn(-c2ccccc2)c2c1C(C(C)C)N(C1CCCN(C(=O)Cc3ccccn3)C1)C2=O (centres undefined),nt,nt,?,-30%
Cc1nn2c(c1-c1ccccc1C(C)C)N(Cc1ccc(C(=O)O)cc1)CCC2,i,0%[70.6 µM],?,7.1µM*
O=C(c1ccc(-c2ccc(N3CCSCC3)nc2)cc1)N1CCOCC1,?,?,25µM*,35µM*
COc1ccc(-c2nc(C)nc3c2CCN(Cc2cccc4ccccc24)CC3)cc1,i,3%,40µM*,?
CC(=O)NCCC(=O)N1Cc2ccccc2CC2(CCCN2CCc2ccc(C)cc2)C1 (centres undefined),nt,nt,-23%,-1%
